Compound activity deposited in PubChem BioAssay by several laboratories.
Most compounds without a hit are left out; they make up all but 1.5% or so of the library.
eLon inh – inhibitors of E. coli Lon protease, primary screen, biochemical, fluorescence polarization. AID 602123, 2011. purified E. coli Lon protease. inhibition, % at 7.94 µM. actives 0.42% (n = 360,000). P0A9M0; in the data active = inhibition above about 13%, passing the limit was not always enough
Target sequence (P0A9M0 whole entry, looked up): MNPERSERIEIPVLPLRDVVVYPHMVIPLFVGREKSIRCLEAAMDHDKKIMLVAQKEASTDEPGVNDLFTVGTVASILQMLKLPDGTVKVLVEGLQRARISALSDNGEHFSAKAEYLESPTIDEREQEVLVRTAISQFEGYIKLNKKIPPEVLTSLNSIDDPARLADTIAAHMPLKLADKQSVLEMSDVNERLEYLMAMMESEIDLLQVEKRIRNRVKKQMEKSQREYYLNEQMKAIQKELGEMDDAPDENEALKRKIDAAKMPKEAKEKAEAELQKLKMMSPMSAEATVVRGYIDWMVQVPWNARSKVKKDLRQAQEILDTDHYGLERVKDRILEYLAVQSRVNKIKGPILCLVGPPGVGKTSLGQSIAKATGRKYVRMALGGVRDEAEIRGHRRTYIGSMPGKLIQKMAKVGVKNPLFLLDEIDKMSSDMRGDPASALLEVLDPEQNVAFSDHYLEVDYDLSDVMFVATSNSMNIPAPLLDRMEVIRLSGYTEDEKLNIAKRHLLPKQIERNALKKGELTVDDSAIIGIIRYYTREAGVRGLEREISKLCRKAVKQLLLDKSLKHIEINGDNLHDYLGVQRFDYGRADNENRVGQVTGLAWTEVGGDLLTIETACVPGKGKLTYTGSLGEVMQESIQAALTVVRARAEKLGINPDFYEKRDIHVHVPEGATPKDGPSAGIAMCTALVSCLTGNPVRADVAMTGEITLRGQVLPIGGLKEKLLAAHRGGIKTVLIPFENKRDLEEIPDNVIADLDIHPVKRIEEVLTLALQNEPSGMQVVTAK
GLD-1 RNA inh – GLD-1/TGE RNA complex disruptors, primary screen, biochemical, fluorescence polarization | purified GLD-1 + fluorescein TGE RNA | Female germline-specific tumor suppressor gld-1 (Caenorhabditis elegans), Q17339 | inhibition, % at 5.96 µM | actives 0.44% (n = 320,000);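 active = percent inhibition above a per-plate cutoff, the plate mean of test compounds plus 3 SD, cut at about 30% in these data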
BCLXL inh – inhibitors of human Bcl-xL, primary screen, biochemical, fluorescence polarization, HTS. Bcl-2-like protein 1 (Homo sapiens), Q07817. GST-Bcl-xL / FITC-Bim BH3 peptide fluorescence polarization. inhibition, % at 10.9 µM. actives 0.7% (n = 320,000). AID 2129, 2009;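 active = inhibition above the mean of all tested compounds plus 3 SD, cutoff set per campaign, cut at about 30% in these data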;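 also: inhibitors lower millipolarization by displacing the labeled peptide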
EBV gp42 block – Epstein-Barr virus gp42 inhibitors, primary screen, biochemical, uHTS, fluorescence polarization; Glycoprotein 42 (Epstein-Barr virus (strain AG876)), Q1HVG2; Fluorescence polarization binding assay, mP read-out; inhibition, % (tested at 21.74 µM); actives 0.42% (n = 220,000); in the data active = inhibition above about 50%
MCL1-BIM inh – inhibitors of MCL1 binding to BIM-BH3, primary screen, biochemical, fluorescence polarization | actives 0.68% (n = 320,000) | AID 2057, 2009 | inhibition, % at 10.9 µM | GST-MCL1 / FITC-Bim-BH3 fluorescence polarization;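 active = inhibition above the mean inhibition of all tested compounds plus 3 SD, set per campaign, cut at about 40% in these data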;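 also: higher means more loss of mP so more displacement of Bim peptide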
MEX-5 binding – MEX-5 zinc finger RNA-binding disruptors – biochemical, C. elegans, fluorescence polarization, MLPCN library, primary screen; Zinc finger protein mex-5 (Caenorhabditis elegans), Q9XUB2; MEX-5/FITC-TCR2 RNA binding; hits give low values; activity score (negative = inhibition of binding), % at 10 µM; actives 0.38% (n = 300,000);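 active = inhibition past about -25% in most replicates, and total fluorescence under double the plate's negative control median, limit read from the data; inconclusive = replicates evenly split on the limit, or fluorescence at least double controls; inactive = too little inhibition in most replicates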
Each line names hits and unclear results; the compound was inactive in the other large screens; ! = not confirmed by another sample.

CC/C(=C\C=C\[C@@H]1C=C[C@@H]2CCC[C@H]2[C@@H]1C(=O)c1ccc[nH]1)[C@@H]1O[C@@H]([C@@H](C)C(=O)O)CC[C@@H]1C	BCLXL inh 34.5, MEX-5 binding inconclusive (no result: eLon inh)
N#CC(C#N)=Cc1ccc(O)c(O)c1	none (no result: EBV gp42 block, MEX-5 binding)
COc1cccc(C2(O)CCN(CC(=O)Nc3nc(C)cs3)CC2)c1	MEX-5 binding -51.2
CC(C)(O)[C@@H]1[C@H]2OC(=O)[C@@H]1[C@]1(O)C[C@H]3O[C@]34C(=O)O[C@H]2[C@]14C (tested in a mixture with another compound)	none (no result: eLon inh, EBV gp42 block)
Cc1cccc(N2C(=O)NC(=O)/C(=C/c3cc4c(cc3[N+](=O)[O-])OCO4)C2=O)c1	GLD-1 RNA inh 76.8, BCLXL inh 118.4, EBV gp42 block 83.2, MCL1-BIM inh 118.7, MEX-5 binding -68.7
COP(=S)(OC)c1c(C)nn(CCC#N)c1NC(=O)c1ccc(Cl)cc1	none (no result: EBV gp42 block)
N#CC(C#N)=Cc1ccc(-c2ccccc2)o1	MEX-5 binding -42.7 (no result: eLon inh)
O=C1NC(=O)N(Cc2ccccc2)C(=O)/C1=C\c1ccco1	MEX-5 binding -30.2
CCOC(=O)c1c(/N=C/C2C(=O)NC(=S)NC2=O)sc2c1CCC2	MEX-5 binding -30.5
CC[C@@H]1C=CC=CC[C@H](C)[C@@H](O)[C@@H](C)C(=O)[C@H](C)[C@@H](O)[C@H](C)C(=O)[C@H](C)[C@@H](O)[C@H](C)C=CC(=O)O[C@H]2[C@@H](C)[C@@H](CC1)O[C@@]1(CC[C@@H](C)[C@@H](C[C@H](C)O)O1)[C@@H]2C	none (no result: eLon inh, EBV gp42 block)
CC(=O)Nc1ccccc1C(=O)C(=O)Nc1cccc(C(=O)N2CCC3(CC2)OCCO3)c1	none
CCOP(=O)(OCC)C(O)c1ccc(OC)c(OC)c1 (stereo not given)	BCLXL inh 33.6, MCL1-BIM inh 48.8
CC(C)CN1Cc2cc(-c3cccc(F)c3)ccc2-n2nncc2C1	none (no result: GLD-1 RNA inh, BCLXL inh, EBV gp42 block, MCL1-BIM inh, MEX-5 binding)
CN(C)[C@@H]1C(=O)C(C(N)=O)=C(O)[C@@]2(O)C(=O)C3=C(O)c4c(O)cccc4[C@@](C)(O)[C@H]3C[C@@H]12	BCLXL inh 43.1, MCL1-BIM inh 90.0, MEX-5 binding -58.7 (no result: eLon inh, EBV gp42 block)
CN1C(=O)C(=Cc2sc(=O)n(-c3ccccc3)c2N2CCCCC2)C(=O)N(C)C1=O	MEX-5 binding -46.4 (no result: GLD-1 RNA inh, BCLXL inh, MCL1-BIM inh)
CN1CCN(c2ncnc3c2cnn3C)CC1	BCLXL inh 39.0 (no result: MEX-5 binding)
COc1ccc(OC)c(N2C(=O)NC(=O)/C(=C\c3ccc([N+](=O)[O-])s3)C2=O)c1	MEX-5 binding -39.7
COc1cc(C(C)=O)ccc1OC(=O)N(C)c1ccccc1	none (no result: EBV gp42 block)
COc1ccc(N2C(=O)NC(=O)/C(=C\c3ccccc3[N+](=O)[O-])C2=O)cc1	none
O=C1NC(=O)N(c2ccccc2)C(=O)/C1=C\c1ccc([N+](=O)[O-])s1	none (no result: eLon inh, MEX-5 binding)
CN(C)[C@@H]1C(=O)C(C(N)=O)=C(O)[C@@]2(O)C(=O)C3=C(O)c4c(O)ccc(Cl)c4[C@@](C)(O)C3C[C@@H]12 (stereo not given in full)	none (no result: GLD-1 RNA inh, BCLXL inh, MCL1-BIM inh, MEX-5 binding)
CC(=O)c1cn(CCCOc2ccccc2)c2ccccc12	none
CN1CCN(C(=O)COc2ccc(-c3nc4ccccc4s3)cc2)CC1	none
c1ccc(-c2[nH]c(-c3ccccc3)[n+](CC3CO3)c2-c2ccccc2)cc1 (stereo not given)	EBV gp42 block 56.8
Cc1cc(C=C2C(=O)NC(=O)NC2=O)c(C)n1-c1ccc2c(c1)OCO2	none
CCOC(=O)C1(c2ccccc2)CCN(CC(=O)Nc2cccc3ccccc23)CC1	none
Cc1nc2c(c(=O)[nH]1)C(c1ccc([N+](=O)[O-])cc1)c1c(c3ccccc3oc1=O)O2 (stereo not given)	none (no result: eLon inh)
Cc1ccc(-n2nc(C)c(C3C(C#N)=C(N)Oc4c3c(=O)oc3ccccc43)c2Cl)cc1 (stereo not given)	none (no result: eLon inh, GLD-1 RNA inh, BCLXL inh, MCL1-BIM inh)
Cc1nn(CC(C)C)c(Cl)c1C(=O)NC1CCC(C)CC1 (stereo not given)	none (no result: EBV gp42 block)
CCCn1cc2c3c(cccc31)C1CC(C)CN(C)C1C2 (stereo not given)	MEX-5 binding -26.9 (no result: eLon inh, GLD-1 RNA inh, BCLXL inh, MCL1-BIM inh)
O=c1[nH]c(=O)n(CC2CCCO2)c(O)c1/C=C1\C=Nc2ccccc21 (stereo not given)	MEX-5 binding -35.7!
O=c1[nH]c(=O)n(Cc2ccccc2)c(O)c1/C=C1\C=Nc2ccccc21	EBV gp42 block 89.9, MEX-5 binding inconclusive
O=c1[nH]c(=O)n(-c2ccccc2F)c(O)c1/C=C1\C=Nc2ccccc21	none (no result: EBV gp42 block)
Cn1c(O)c(/C=C/C=Nc2ccccc2)c(=O)n(C)c1=S	BCLXL inh 54.9
Cc1cc(C=C2C(=O)NC(=S)NC2=O)c(C)n1-c1ccc2c(c1)OCO2	EBV gp42 block 60.6
CCN(CC)C(=O)c1ccc2c(c1)C1C=CCC1C(C(=O)O)N2 (stereo not given)	MEX-5 binding -55.7 (no result: GLD-1 RNA inh, BCLXL inh, EBV gp42 block, MCL1-BIM inh)
CC[C@H]1CN2CC[C@@]3(C(=O)Nc4ccccc43)[C@@H]2C[C@@H]1/C(=C\OC)C(=O)OC	none (no result: EBV gp42 block)
CCCCn1nnnc1C(c1cccs1)N1CCC2(CC1)C(=O)NCN2c1ccccc1 (stereo not given)	none (no result: GLD-1 RNA inh, BCLXL inh, EBV gp42 block, MCL1-BIM inh, MEX-5 binding)
O=C1NC(=O)C(=Cc2cc3c(cc2[N+](=O)[O-])OCO3)C(=O)N1	BCLXL inh 32.5
CC(C(=O)Nc1ccc(Br)cc1C(=O)c1ccccc1)N1CCCCC1 (stereo not given)	eLon inh 24.4
O=C(N/N=C/c1c(O)n(C2CCCCC2)c(=S)[nH]c1=O)c1ccccc1	none (no result: EBV gp42 block)
O=C(N/N=C/C1C(=O)NC(=S)N(c2ccccc2)C1=O)c1cc(Br)c(O)c(Br)c1 (stereo not given)	MEX-5 binding -79.5
CCOC(=O)c1c(/N=C/C2C(=O)NC(=S)NC2=O)sc(C)c1C	MEX-5 binding inconclusive (no result: eLon inh)
O=c1[nH]c(=O)n(-c2ccc(F)cc2)c(O)c1/C=C1\C=Nc2ccccc21	MEX-5 binding -36.5 (no result: EBV gp42 block)
COC(=O)C1=C(c2cccc(OC)c2OC)C[C@@H]2CC[C@H]1N2C(=O)NCCS(C)=O (stereo not given in full)	none (no result: EBV gp42 block)
O=C1NC(=O)C2=Cc3ccc(O)cc3OC2(O)N1 (stereo not given)	EBV gp42 block 89.9 (no result: eLon inh, GLD-1 RNA inh, BCLXL inh, MCL1-BIM inh, MEX-5 binding)
CCCC(=O)NC(Oc1ccc(C(C)=O)cc1)C(Cl)(Cl)Cl (stereo not given)	EBV gp42 block 62.9
CCOP(=O)(C#Cc1ccccc1)C(O)c1ccc(Br)cc1 (stereo not given)	none
